Assay results published in PubChem BioAssay (EPA / NIEHS).
Active and inactive are the calls of the source. How the source made its calls: active means hit-call score of the fitted dose curve at least 0.9, where 1 is the maximum; inactive means score below 0.9.

What was measured:
[1] = read-out: Interleukin-1 alpha (IL1a), IL1A (gene 3552); test: BSK_KF3CT_IL1a: BioMAP Diversity Plus: KF3CT Assay for Interleukin-1 alpha (IL1a) Biomarker Activity (AID 2283070); conditions: primary human keratinocytes with fibroblasts; actives raise or lower the signal
Procedure, shortened: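 Readout is IL-1a level by ELISA, compared bidirectionally with DMSO as baseline. Cells: human keratinocytes co-cultured with foreskin fibroblasts, harvested 24 h post-dose.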

[2] = read-out: TIMP metallopeptidase inhibitor 2 (TIMP2), TIMP2 (gene 7077); test: BSK_KF3CT_TIMP2: BioMAP Diversity Plus: KF3CT Assay for TIMP metallopeptidase inhibitor 2 (TIMP2) Biomarker Activity (AID 2283071); conditions: primary human keratinocytes with fibroblasts; actives raise or lower the signal
Procedure, shortened: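 Measurements come from ELISA detection of TIMP-2 at 24 hours in a dosed human keratinocyte and foreskin fibroblast co-culture. DMSO serves as negative control and baseline.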

[3] = read-out: Transforming growth factor beta 1 (TGFb1), TGFB1 (gene 7040); test: BSK_KF3CT_TGFb1: BioMAP Diversity Plus: KF3CT Assay for Transforming growth factor beta 1 (TGFb1) Biomarker Activity (AID 2283072); conditions: primary human keratinocytes with fibroblasts; actives raise or lower the signal
Procedure, shortened: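 TGF-b1 ELISA on a 24 h dosed co-culture of human keratinocytes and foreskin fibroblasts; cytotoxicity tracked in parallel cultures by SRB staining.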

[4] = read-out: C-C motif chemokine 2 (Homo sapiens) (UniProt P13500); test: BSK_KF3CT_MCP1: BioMAP Diversity Plus: KF3CT Assay for Monocyte Chemoattractant Protein 1 (MCP1/CCL2) Biomarker Activity (AID 2283073); conditions: primary human keratinocytes with fibroblasts; actives raise or lower the signal
Procedure, shortened: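 Keratinocytes and foreskin fibroblasts were co-cultured, dosed with chemical, and sampled 24 h later. MCP-1 was quantified by ELISA, and the endpoint was analyzed with bidirectional fitting using DMSO as negative control.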

[5] = read-out: Matrix Metallopeptidase 9 (MMP9), MMP9 (gene 4318); test: BSK_KF3CT_MMP9: BioMAP Diversity Plus: KF3CT Assay for Matrix Metallopeptidase 9 (MMP9) Biomarker Activity (AID 2283074); conditions: primary human keratinocytes with fibroblasts; actives raise or lower the signal
Procedure, shortened: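 Values come from bidirectional fitting relative to DMSO of MMP-9 levels, which were measured by ELISA. Measurements were taken 24 h after chemical dosing of a keratinocyte and foreskin fibroblast co-culture.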

[6] = read-out: urokinase plasminogen activator (uPA), PLAU (gene 5328); test: BSK_KF3CT_uPA: BioMAP Diversity Plus: KF3CT Assay for urokinase plasminogen activator (uPA) Biomarker Activity (AID 2283075); conditions: primary human keratinocytes with fibroblasts; actives raise or lower the signal
Procedure, shortened: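 Values derive from bidirectional fitting against DMSO controls. Keratinocyte/foreskin fibroblast co-cultures received chemical; 24 h later uPA was detected by ELISA, with SRB total-protein staining in parallel wells for overt cytotoxicity.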

CD40, CD40 (gene 958) [7] = test: BSK_LPS_CD40: BioMAP Diversity Plus: LPS Assay for CD40 Biomarker Activity (AID 2283076); conditions: primary human HUVEC with PBMC; actives raise or lower the signal
Procedure, shortened: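 CD40 signal, measured by ELISA, is fitted in both directions relative to DMSO vehicle. The system is an LPS-driven human vascular primary co-culture of endothelial cells and PBMC, sampled 24 h after compound addition.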

[8] = read-out: Interleukin-8 (IL8), CXCL8 (gene 3576); test: BSK_LPS_IL8: BioMAP Diversity Plus: LPS Assay for Interleukin-8 (IL8) Biomarker Activity (AID 2283078); conditions: primary human HUVEC with PBMC; actives raise or lower the signal
Procedure, shortened: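 Endothelial cells and PBMC from human donors are co-cultured, treated with chemicals and LPS, then assayed for IL-8 by ELISA after 24 h. Parallel SRB staining (0.1% SRB after 10% TCA fixation, 560 nm) flags cytotoxicity.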

[9] = BSK_LPS_SRB: Viability Assessment in the BioMAP Diversity Plus: LPS Assay (AID 2283079); conditions: primary human HUVEC with PBMC;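 further: total protein by sulforhodamine B absorbance as a cytotoxicity measure; measured one day after compound addition; fitted in both directions against DMSO so loss or gain of signal counts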
Procedure, shortened: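 Overt cytotoxicity was gauged by sulforhodamine B total-protein staining in a primary human vascular endothelial and mononuclear cell co-culture 24 h post-dosing. Activity was fitted in both directions relative to DMSO.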

[10] = read-out: Interleukin-1 alpha (IL1a), IL1A (gene 3552); test: BSK_LPS_IL1a: BioMAP Diversity Plus: LPS Assay for Interleukin-1 alpha (IL1a) Biomarker Activity (AID 2283080); conditions: primary human HUVEC with PBMC; actives raise or lower the signal
Procedure, shortened: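 Measured: IL-1 alpha via ELISA at 24 h in LPS-activated human umbilical vein endothelium–PBMC co-culture. Baseline: DMSO, bidirectional fitting.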

[11] = read-out: Monocyte Chemoattractant Protein-1 (MCP1), CCL2 (gene 6347); test: BSK_LPS_MCP1: BioMAP Diversity Plus: LPS Assay for Monocyte Chemoattractant Protein-1 (MCP1) Biomarker Activity (AID 2283081); conditions: primary human HUVEC with PBMC; actives raise or lower the signal
Procedure, shortened: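 LPS-stimulated HUVEC/PBMC co-culture; chemical, 24 h; MCP-1 by ELISA; bidirectional fit vs DMSO; cytotoxicity via SRB (0.1% stain, 10% TCA fix, 560 nm) in parallel wells.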

[12] = BSK_LPS_PGE2: BioMAP Diversity Plus: LPS Assay for Prostaglandin E2 (PGE2) Biomarker Activity (AID 2283082); conditions: primary human HUVEC with PBMC; actives raise or lower the signal
Procedure, shortened: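 Primary human endothelial cells and blood mononuclear cells, co-cultured with LPS, receive test chemical; PGE2 ELISA follows at 24 h, with SRB-stained parallel cultures flagging cytotoxicity.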

[13] = read-out: Macrophage colony-stimulating factor (MCSF), CSF1 (gene 1435); test: BSK_LPS_MCSF: BioMAP Diversity Plus: LPS Assay for Macrophage colony-stimulating factor (MCSF) Biomarker Activity (AID 2283083); conditions: primary human HUVEC with PBMC; actives raise or lower the signal
Procedure, shortened: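 Compound is added to a human vascular primary co-culture of umbilical vein endothelium and blood mononuclear cells. After 24 h, M-CSF is quantified by ELISA. Signal changes are fitted in both directions against DMSO.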

[14] = read-out: Tissue Factor, F3 (gene 2152); test: BSK_LPS_TissueFactor: BioMAP Diversity Plus: LPS Assay for Tissue Factor Biomarker Activity (AID 2283084); conditions: primary human HUVEC with PBMC; actives raise or lower the signal
Procedure, shortened: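 In this co-culture system of umbilical vein endothelium with PBMC, stimulated with LPS, cell-surface CD142 is detected by ELISA at 24 h. Endpoint values derive from bidirectional fitting, DMSO serving as baseline.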

[15] = read-out: Tumor necrosis factor (Homo sapiens) (UniProt P01375); test: BSK_LPS_TNFa: BioMAP Diversity Plus: LPS Assay for Tumour Necrosis Factor alpha (TNFa) Biomarker Activity (AID 2283085); conditions: primary human HUVEC with PBMC; actives raise or lower the signal
Procedure, shortened: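 ELISA-based TNFa endpoint in a human endothelial–PBMC co-culture sampled 24 h post-exposure. Curves were fitted in both directions using DMSO as baseline of activity.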

[16] = read-out: Vascular cell adhesion molecule 1 (VCAM1), VCAM1 (gene 7412); test: BSK_LPS_VCAM1: BioMAP Diversity Plus: LPS Assay for Vascular cell adhesion molecule 1 (VCAM1) Biomarker Activity (AID 2283086); conditions: primary human HUVEC with PBMC; actives raise or lower the signal
Procedure, shortened: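 Measured by ELISA: VCAM-1 in LPS-activated HUVEC/PBMC co-cultures 24 h after treatment. Values reflect bidirectional fitting with DMSO as baseline.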

CD38, CD38 (gene 952) = test: BSK_SAg_CD38: BioMAP Diversity Plus: SAg Assay for CD38 Biomarker Activity (AID 2283087); conditions: primary human HUVEC with PBMC; actives raise or lower the signal
Procedure, shortened: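 Measures CD38 on a human endothelial/PBMC co-culture driven by SEB and TSST-1, 24 h after compound exposure, using ELISA with fluorescence detection; DMSO defines baseline for bidirectional curve fitting.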

CD40, CD40 (gene 958) [17] = test: BSK_SAg_CD40: BioMAP Diversity Plus: SAg Assay for CD40 Biomarker Activity (AID 2283088); conditions: primary human HUVEC with PBMC; actives raise or lower the signal
Procedure, shortened: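 Fluorescence ELISA read-out of CD40 from umbilical vein endothelium plus peripheral blood mononuclear cells, sampled 24 h after dosing. Values come from bidirectional curve fitting with DMSO as baseline.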

CD69, CD69 (gene 969) = test: BSK_SAg_CD69: BioMAP Diversity Plus: SAg Assay for CD69 Biomarker Activity (AID 2283089); conditions: primary human HUVEC with PBMC; actives raise or lower the signal
Procedure, shortened: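 HUVEC co-cultured with PBMC were dosed with chemical, and CD69 was measured by ELISA with fluorescence read-out 24 h later. Bidirectional curve fitting used DMSO as negative control and activity baseline.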

[18] = read-out: E-selectin (Homo sapiens) (UniProt P16581); test: BSK_LPS_Eselectin: BioMAP Diversity Plus: LPS Assay for Eselectin Biomarker Activity (AID 2283077); conditions: primary human HUVEC with PBMC; actives raise or lower the signal
Procedure, shortened: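 Signal of E-selectin, detected by ELISA, served as the endpoint; cells were umbilical vein endothelium with PBMC, read 24 h after treatment. DMSO defined baseline, and both increases and decreases were fitted.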

Measured: outcome

Sequence of Tumor necrosis factor (Homo sapiens) (P01375 whole entry, looked up): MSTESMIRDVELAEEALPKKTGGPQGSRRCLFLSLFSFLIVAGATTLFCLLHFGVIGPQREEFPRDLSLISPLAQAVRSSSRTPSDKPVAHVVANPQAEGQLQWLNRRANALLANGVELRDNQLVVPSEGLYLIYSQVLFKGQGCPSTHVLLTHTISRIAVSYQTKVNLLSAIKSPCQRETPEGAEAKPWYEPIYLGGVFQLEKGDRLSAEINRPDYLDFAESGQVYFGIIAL
Sequence of E-selectin (Homo sapiens) (P16581 whole entry, looked up): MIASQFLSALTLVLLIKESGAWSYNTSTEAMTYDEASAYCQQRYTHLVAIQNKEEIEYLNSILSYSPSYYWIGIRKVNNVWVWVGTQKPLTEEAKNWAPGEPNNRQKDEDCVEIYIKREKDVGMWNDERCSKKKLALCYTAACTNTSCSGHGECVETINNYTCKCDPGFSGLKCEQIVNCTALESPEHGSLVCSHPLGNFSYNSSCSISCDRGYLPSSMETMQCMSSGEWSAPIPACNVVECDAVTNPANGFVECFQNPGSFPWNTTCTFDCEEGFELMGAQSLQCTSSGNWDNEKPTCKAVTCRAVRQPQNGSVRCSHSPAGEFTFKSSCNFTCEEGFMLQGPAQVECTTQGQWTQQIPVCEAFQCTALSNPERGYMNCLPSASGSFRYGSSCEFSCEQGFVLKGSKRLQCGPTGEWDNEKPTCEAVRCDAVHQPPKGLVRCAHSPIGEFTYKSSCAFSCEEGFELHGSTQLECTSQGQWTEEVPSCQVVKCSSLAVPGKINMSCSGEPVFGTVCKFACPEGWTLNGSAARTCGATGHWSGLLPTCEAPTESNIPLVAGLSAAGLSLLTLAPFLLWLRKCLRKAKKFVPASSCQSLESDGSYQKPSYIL

CCOC(=O)c1ccccc1C(=O)OCC
not listed: [18]
inactive: all other assays above

Cc1ccc([N+](=O)[O-])cc1C
not listed: [15] | [18]
inactive: all other assays above

Cc1ccc(N)cc1N
not listed: [13] | [15]
inactive: all other assays above
